Source: PubChem
This is one part of a sample in which hits are shown more often than they occur.
ST2 inh = inhibitors of human ST2 (IL1RL1) binding to IL-33, primary screen, biochemical, AlphaLISA. Interleukin-1 receptor-like 1 (Homo sapiens), Q01638. AlphaLISA ST2-Fc/biotin-IL-33 interaction, 1 h. inhibition, % for hits at 17 µM. AID 1259354, 2018. hit rate 2.3% among 78,000; in the data active = inhibition above about 30%
Target sequence (Q01638 whole entry, looked up): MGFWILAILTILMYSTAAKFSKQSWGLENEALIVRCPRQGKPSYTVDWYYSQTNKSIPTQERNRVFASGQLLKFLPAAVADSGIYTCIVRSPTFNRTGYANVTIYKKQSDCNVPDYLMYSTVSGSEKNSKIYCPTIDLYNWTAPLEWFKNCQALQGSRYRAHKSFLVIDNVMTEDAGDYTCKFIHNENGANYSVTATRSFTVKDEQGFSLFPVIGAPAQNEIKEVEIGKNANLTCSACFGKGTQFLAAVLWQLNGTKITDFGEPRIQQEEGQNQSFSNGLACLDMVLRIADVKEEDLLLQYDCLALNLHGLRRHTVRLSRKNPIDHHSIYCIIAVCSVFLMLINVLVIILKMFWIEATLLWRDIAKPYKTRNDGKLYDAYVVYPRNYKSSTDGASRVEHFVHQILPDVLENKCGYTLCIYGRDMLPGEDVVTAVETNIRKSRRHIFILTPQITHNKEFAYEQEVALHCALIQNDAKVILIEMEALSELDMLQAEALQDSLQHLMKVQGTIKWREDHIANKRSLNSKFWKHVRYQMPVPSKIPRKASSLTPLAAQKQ
An asterisk follows results filed as active; i = inactive; ! = a repeat was not active.

SMILES	ST2 inh
Cc1ccc(NC(=O)c2cc3cc([N+](=O)[O-])ccc3oc2=O)cc1Cl	i
O=C(Nc1c(C(=O)Nc2ccc(F)cc2)oc2ccccc12)c1cccc(F)c1	i
CCOc1ccc(NC2=NS(=O)(=O)c3ccccc32)cc1	i
Cc1cc(C)c(NC(=O)COc2ccc(C)c(C)c2)c(C)c1	i
Cc1nc(N2CCOCC2)nc(Nc2ccc(F)cc2F)c1[N+](=O)[O-]	i
CC1(C)CC(=O)C2=C(C1)Nc1nc(SCc3ccccc3Cl)[nH]c(=O)c1C2c1cccnc1 (centres undefined)	i
Nc1nc(-c2ccc(-c3ccccc3)cc2)cs1	i
O=C(NC1CCCC1)c1ccc(NC2=NC3CS(=O)(=O)CC3S2)cc1 (centres undefined)	i
CCCN1C(=O)/C(=C2\SC(N)=NC2=O)c2cc(Br)ccc21	33%*
CN(C)CCNC(=O)C1(O)c2ccccc2NC(=O)N1c1ccccc1 (centres undefined)	i
c1cncc(CNc2c3ccccc3nc3ccccc23)c1	i
Cc1ccccc1N1CCN(C(=O)c2ccc(OC3CCN(C(=O)C4CC4)CC3)cc2)CC1	i
CCOc1cc(C=C2C(=O)OC(C)(C(C)(C)C)OC2=O)cc(I)c1O (centres undefined)	i
Oc1oc(-c2ccc(Br)cc2)nc1C=Nc1ccc(Cl)cc1Cl	i
Cc1[nH]cnc1C(=O)N1CCC(c2ccncc2)CC1	i
CN=C(NS(=O)(=O)c1cc(C)ccc1C)c1ccccc1	i
Nc1nnc(/C=C/c2cccc([N+](=O)[O-])c2)s1	i
CC(C)(C)c1ccc(OCC(O)CN2CCN(Cc3ccc4c(c3)OCO4)CC2)cc1 (centres undefined)	i
Cc1cc(C)c(S(=O)(=O)N=C2C=CC(=O)c3ccccc32)c(C)c1	39%*
N#Cc1ccc(Oc2cccc(C(=O)O)c2)cc1	i
COc1ccc(-c2nccn2CCc2ccccn2)c(OC)c1	i
COc1ccc(S(=O)(=O)NC2CCCCCCC2)cc1OC	i
Cn1c(=O)cc(SCC(=O)N2CCCCCC2)c2ccccc21	i
CCN(CC)CCNC(=O)C1CCN(Cc2ccc(Cl)cc2)CC1	i
O=C(Cc1c(C(=O)O)[nH]c2ccc(Cl)cc12)NCC1COc2ccccc2O1 (centres undefined)	i
SMILES	ST2 inh
Cc1ccc(-c2nc3sccn3c2Nc2ccccc2C)cc1	i
O=C(C1CC1)N1CCc2cc(S(=O)(=O)NCc3ccco3)ccc21	i
NC(=O)c1cc2cc(Br)ccc2oc1=Nc1ccccc1	33%*
Cc1c(C(=O)O)cccc1-c1ccc(/C=C/[N+](=O)[O-])o1	61%*
CCC1C(=O)NCCN1Cc1cnc(S(=O)(=O)C2CCCCCC2)n1CCOC (centres undefined)	i
COc1cc(O)c2c(=O)c(O[C@@H]3O[C@H](CO[C@@H]4O[C@@H](C)[C@H](O)[C@@H](O[C@@H]5O[C@@H](C)[C@H](O)[C@@H](O)[C@H]5O)[C@H]4O)[C@H](O)[C@H](O)[C@H]3O)c(-c3ccc(O)c(O)c3)oc2c1	i
CN(C)c1ccc(/C=C/c2ccnc3ccccc23)cc1	43%*
CC1(C)Cc2ccccc2-c2nc(-c3ccccc3)oc(=O)c21	41%*
O=[N+]([O-])c1ccc(N2CCOCC2)cc1NCc1ccco1	i
COCCNC(=O)CSc1nc(-c2cccc(Cl)c2)nc2cc(=O)[nH]n12	i
CCN(CC)c1cc(C)c2cc(NC(=O)Cn3nc([N+](=O)[O-])c(Br)c3C)ccc2n1	i
CCC(C)NC(=O)CSc1nc2nc(C)c(Cc3cccc(C)c3)c(C)n2n1 (centres undefined)	i
COc1ccc(NS(=O)(=O)c2ccc(NC(=O)COc3ccccc3)cc2)cc1	i
CC(=O)N(C1=C(N2CCCCC2)C(=O)c2ccccc2C1=O)c1cccc(Cl)c1	61%*
Cn1c(=O)c2c(nc(Oc3ccccc3)n2C)n(C)c1=O	i
OCC1CCCN(Cc2ccc3c(c2)Cc2ccccc2-3)C1 (centres undefined)	98%*
N#Cc1c(N=CN2CCCCC2)sc2c1CCCCC2	35%*
CC1=C[C@@H](CNC(=O)c2ccccc2)[C@H](C(C)C)C[C@H]1CC(=O)O	i
CCC(C)N(CC#Cc1ccccc1)C(=O)CC1=CCNCC1 (centres undefined)	i
Cn1c(CCC(=O)NC2CCC(n3cnnc3)CC2)nc2cccnc21 (centres undefined)	i
O=[N+]([O-])c1ccc(C2Nc3cc(Cl)cc(Cl)c3C3C=CCC32)cc1 (centres undefined)	32%*
CCCCOc1ccc(S(=O)(=O)N2CCN(c3nc(C)cc(N4CCCC4)n3)CC2)cc1	i
OCCn1c(-c2ccc(F)cc2)csc1=Nc1ccccc1	36%*
CN(C)S(=O)(=O)c1ccc(C(=O)Nc2nc3c(cc4c5c(cccc53)CC4)s2)cc1	i
O=C(NCC1CCCO1)c1ccc2c(c1)N(Cc1ccccc1Cl)C(=O)CS2 (centres undefined)	i
SMILES	ST2 inh
COc1cc(OC)c(C2C(C(=O)Nc3ccc(C)cc3C)=C(C)Nc3nnnn32)cc1OC (centres undefined)	i
CCC(C)NC(=O)C1CC(=O)N(c2ccc(F)cc2)C1 (centres undefined)	33%*
O[C@@H]1C[C@@H](c2nc(-c3ccc(OC(F)(F)F)cc3)no2)N(Cc2ccccc2)C1	i
COc1ccc(-c2c3c(=O)n(C)c(=O)n(C)c3c3c(-c4ccccc4)cc(C)nn23)cc1	31%*
CC1=Nc2c([nH]c3ccccc23)-c2cc(C)ccc2N1	32%*
CC(NC(=O)c1cc(C(=O)NC(C)c2ccccc2)cc([N+](=O)[O-])c1)c1ccccc1 (centres undefined)	i
COc1c(Sc2ccc([N+](=O)[O-])cc2)c(C)nn1-c1ccccc1	30%*
O=C(c1cnnn1-c1ccccc1)N1CCOC(c2ccc(Cl)cc2)C1 (centres undefined)	i
CCOc1ccc(/C=C2\N=C(SC)SC2=O)cc1	44%*
Cc1ccc2[nH]cc(-c3ccc(C(=O)N(C)C)o3)c2c1	i
Cn1c(=O)c2c(nc(N3CCCC3)n2CCSc2ncccn2)n(C)c1=O	i
CC(=O)Nc1ccccc1NC(=O)CCC1CCCCC1	i
O=C(CN1C(=O)/C(=C/c2ccccc2F)Sc2ccccc21)NCc1ccccc1Cl	i
COc1cccc(-c2ncc(CN3C[C@H]4C[C@H](O)[C@H](O)C[C@H]4C3)s2)c1	i
COC(=O)[C@@H]1C[C@@H](NC(=O)c2ccc(CN3CCC(C)CC3)o2)CN1C	i
CCC1=C(c2ccc(OC)cc2)S(=O)(=O)N(CC(=O)NCCCc2ccccc2)C1=O	i
O=C(Cc1ccccc1)Nc1ccc(S(=O)(=O)N2CCCC2)cc1	i
COc1cc(/C=C2/C(=O)NN(c3ccc(C)c(Cl)c3)C2=O)cc(OC)c1OC	i
O=C(C(=O)N1CCC2(CC1)NCCNC2=O)c1ccccc1	i
COc1cc(-c2nc3sc4c(c3c(=O)[nH]2)CCCC4)ccc1O	i
O=C(CCCn1c(=O)c2sccc2n(Cc2ccc(Cl)cc2)c1=O)NCc1ccco1	i
CCOC(=O)c1ccc(N2C(=O)C3CCC(C)CC3C2=O)cc1 (centres undefined)	i
CC(C)CN1CC(C(=O)NCc2cnn3ccccc23)CC1=O (centres undefined)	i
COc1ccccc1/C=C(\C#N)c1nc(-c2cccc([N+](=O)[O-])c2)cs1	i
